In PubChem BioAssay (EPA / NIEHS):
“And” between values parts separate entries of the source, which are not always exact repeats. Equal entries are not always repeated. The source made the active and inactive calls. Rule for the calls: active = hit-call score of the fitted dose curve at least 0.9, where 1 is the maximum; inactive = score below 0.9.

Assay: CCTE_Shafer_MEA_dev_firing_rate_mean: CCTE's Neural Network Formation Assay for Mean Firing Rate, Shafer Lab (AID 2284031);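 for AC50: curve fitted for loss of firing so AC50 reflects decreased mean firing rate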
Description: CCTE_Shafer_MEA_dev assay is conducted using Axion Biosystems 48 well microelectrode array (MEA) plates and Maestro recording system. Each well of the MEA plate contains a grid of 16 microelectrodes embedded in the culture surface. Electrically active cells, such as neurons, can be cultured over the electrodes, and electrical activity in these cells can be recorded extracellularly. The spontaneous firing of neurons is captured from each electrode on a microsecond timescale providing both temporally and spatially precise data. […] The CCTE_Shafer_MEA_dev assay uses primary cultures of rat cortical neurons. Recordings are made on days post-plating 5, 7, 9 and 12. As these cultures mature over time, neural networks develop functional activity and form cohesive networks in which electrical activity can be highly coordinated. CCTE_Shafer_MEA_dev_firing_rate_mean is 1 of 19 assay components of the CCTE_Shafer_MEA_dev assay. It measures the frequency of spikes (action potential firings) as the total number of spikes divided by the length of the recording in a microelectrode array (MEA) using Axion Biosystems Maestro 768 channel amplifier with the AxIS adaptive spike detector. The firing rate is averaged across the active electrodes to report a well-mean value. To collapse across multiple recordings made on days post-plating 5, 7, 9 and 12, the trapezoidal area-under-the-curve of the component is calculated.Data from the assay component CCTE_Shafer_MEA_dev_firing_rate_mean was analyzed into 1 assay endpoint. This assay endpoint, CCTE_Shafer_MEA_dev_firing_rate_mean, was analyzed in the negative analysis fitting direction relative to DMSO as the negative control and baseline of activity. Using a type of functional reporter, gain or loss-of-signal activity can be used to understand electrical activity.
On the day prior to culture, each well was coated thoroughly with 150 uL of 0.05% polyethyleneimine (PEI, Sigma Cat P3143) in 50 mM HEPES (Sigma Cat H7523) at a pH of 8. The plate was incubated at 37C for one hour. PEI was rinsed out with 500 uL of sterile water three times. Plates were stored at 4C until the day of culture. This culture was plated at a seeding density of 1.5 x 10^5 cells/well on a 48-well MEA plate, prepared as described above. Cells were administered via a 25 uL media/laminin ([…]; Sigma Cat L2020-1MG) drop directly onto the microelectrode array, as adding the cells with the laminin results in better attachment than pre-coating with laminin. After 2 hours, an additional 475 uL of cortical media was added and the cells returned to the incubator. Exposure starts at day 0 of plating and is continued over twelve days of network development until the experiment is terminated. Cells are fed with fresh medium on DIV 5 and 9, following the recordings on those days. The entire volume of media in the well is exchanged and any vehicle or compound treatment is renewed. Complete details are found in OP-NHEERL/ISTD/SBB/TJS/2015-03-r0 (available on request, email shafer.tim@epa.gov). Measurement of the electrical activity is non-invasive, and recordings can be made from the same plate over multiple different days of the culture. In cortical neurons, this allows for the measurement of extracellular action potentials over the period during which networks form in the MEA plate.
For OC(O)(C(F)C(O)(O)C(F)(F)F)C(F)(F)F, the outcome was “inactive”. In the case of NNC(=O)c1ccncc1, the outcome is reported as “inactive”. With CCCC(CCC)C(=O)O the outcome was “inactive”. For O=C(Cl)C(F)(F)C(F)(F)C(F)(F)C(=O)Cl, the outcome was “inactive”. For c1ccc2c(c1)-c1cccc3c1c-2cc1ccccc13, the outcome was “inactive”. In the case of C[C@]12C=CC(=O)C=C1CC[C@H]1[C@@H]3C[C@@H](O)[C@](O)(C(=O)CO)[C@@]3(C)C[C@H](O)[C@@]12F, the outcome is reported as “inactive”. With c1ccc2cc3ccccc3cc2c1 the outcome was “inactive”. In the case of NC(=O)N1c2ccccc2C=Cc2ccccc21, the outcome is reported as “inactive”. With OC(Cn1cncn1)(Cn1cncn1)c1ccc(F)cc1F the outcome was “inactive”. In the case of Cn1cc[nH]c1=S, the outcome is reported as “inactive”. For FC(F)(F)COC(OCC(F)(F)F)OCC(F)(F)F, the outcome was “inactive”. In the case of CCOc1ccc2[nH]cc(C(=O)NCc3ccccc3)c(=O)c2n1, the outcome is reported as “inactive”. For COc1cc2c(c(OC)c1OC)-c1ccc(OC)c(=O)cc1[C@@H](NC(C)=O)CC2, the AC50 was 17.9 nM (active). For CCN(CC)C(=S)SSC(=S)N(CC)CC, the AC50 was 98.7 nM (active) and 42.1 nM (active). In the case of Nc1ccn([C@@H]2O[C@H](CO)[C@@H](O)[C@@H]2O)c(=O)n1, the AC50 is reported as 260 nM (active) and 3.02 µM (active). In the case of CC[C@H](C)C(=O)O[C@H]1C[C@H](O)C=C2C=C[C@H](C)[C@H](CC[C@@H](O)C[C@@H](O)CC(=O)O)[C@H]21, the outcome is reported as “inactive”. With NCC(F)(F)C(F)(F)C(F)(F)C(F)(F)F the outcome was “inactive”. In the case of FC(F)(F)C(F)(F)C(F)(F)C(F)(F)C(F)(F)C(F)(F)I, the outcome is reported as “inactive”. With OCCC(F)(F)C(F)(F)C(F)(F)C(F)(F)F the outcome was “inactive”.
